“And” between values parts separate entries of the source, which are not always exact repeats. Identical values can stand only once. Results filed as inconclusive are left out. The source made the active and inactive calls. Unless noted, calls follow the shape of the dose curve; as a rule, active = well fitted curve in either direction with a large enough effect (not every such curve was filed as active); inconclusive = small, poorly fitted or top-dose-only effect, or another doubt; inactive = flat fitted curve, though single readings scatter.
Columns and labels:
[1] = target: Cytochrome P450 1A2 (Homo sapiens) (UniProt P05177); assay: p450-cyp1a2 (AID 410; calls by dose curve; also: potency is read from the fitted curve at half-maximal effect;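 as to activity change, negative = inhibition: -100% = full effect of reference inhibitor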); conditions: recombinant CYP1A2, luciferin-ME demethylation, luminescence; series mostly up to 57 µM
Chain of Cytochrome P450 1A2 (Homo sapiens) (P05177 whole entry, looked up): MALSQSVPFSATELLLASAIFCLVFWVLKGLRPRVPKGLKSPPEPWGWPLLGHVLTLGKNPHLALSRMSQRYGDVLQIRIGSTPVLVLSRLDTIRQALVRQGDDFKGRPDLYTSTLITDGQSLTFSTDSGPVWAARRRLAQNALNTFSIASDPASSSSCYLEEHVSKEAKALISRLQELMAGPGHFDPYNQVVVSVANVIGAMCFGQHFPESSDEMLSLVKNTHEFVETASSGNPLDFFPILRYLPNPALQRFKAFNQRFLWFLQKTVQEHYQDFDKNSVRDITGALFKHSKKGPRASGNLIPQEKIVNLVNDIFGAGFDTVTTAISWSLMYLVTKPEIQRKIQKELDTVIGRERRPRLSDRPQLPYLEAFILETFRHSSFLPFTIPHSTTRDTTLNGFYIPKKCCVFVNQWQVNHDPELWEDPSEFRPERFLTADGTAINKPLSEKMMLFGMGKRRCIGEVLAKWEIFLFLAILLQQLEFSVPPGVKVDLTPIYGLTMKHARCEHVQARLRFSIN
Method in brief: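 Read-out is luminescence from luciferin produced by CYP1A2 demethylation of Luciferin-ME (100uM, at Km). Detection reagent stopped the 60 min NADPH-dependent reaction; signals were normalized to 57 uM furafylline.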

[2] = NFAT Signaling Pathway (AID 444); conditions: Jurkat NFAT-bla M1, carbachol, beta-lactamase ratio, 5 h;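 also: carbachol stimulus at about its EC50 of 1 µM final; % is scaled to controls: 0 for no effect and ±100 for the full control effect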
Method in brief: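 Jurkat cells with NFAT-driven β-lactamase reporter and co-expressed M1 receptor, stimulated with carbachol (final 1 uM, ~EC50), compound titration, 5 h at 37 °C. CCF4 loaded 1 h at RT; 460/530 nm ratio gave %activity and AC50.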

[3] = Stat Signaling Pathway (AID 446); conditions: ME-180 (cervical carcinoma) SIE beta-lactamase reporter, IL-6 stimulated, 5 h;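 also: ME-180 cervical cancer cells given 40 pM IL-6 alongside compound; SIE-controlled beta-lactamase reporter measured as 460/530 nm FRET emission ratio; % is scaled to controls: 0 for no effect and ±100 for the full control effect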
Method in brief: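 Compound effects on IL-6-induced STAT reporter activity were measured in ME-180 cells. After overnight culture, cells were co-treated with 40 pM IL-6 for 5 hrs before beta-lactamase substrate loading at room temperature.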

[4] = target: Glucocorticoid receptor (Homo sapiens) (UniProt P04150); assay: GR-GFP Redistribution (AID 450;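 active = compounds whose dose series gives a full or clear partial fitted curve of increased nuclear translocation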; also: potency is read from the fitted curve at half-maximal effect); conditions: U2OS GR-GFP nuclear translocation, laser cytometry, 2 h
Chain of Glucocorticoid receptor (Homo sapiens) (P04150 whole entry, looked up): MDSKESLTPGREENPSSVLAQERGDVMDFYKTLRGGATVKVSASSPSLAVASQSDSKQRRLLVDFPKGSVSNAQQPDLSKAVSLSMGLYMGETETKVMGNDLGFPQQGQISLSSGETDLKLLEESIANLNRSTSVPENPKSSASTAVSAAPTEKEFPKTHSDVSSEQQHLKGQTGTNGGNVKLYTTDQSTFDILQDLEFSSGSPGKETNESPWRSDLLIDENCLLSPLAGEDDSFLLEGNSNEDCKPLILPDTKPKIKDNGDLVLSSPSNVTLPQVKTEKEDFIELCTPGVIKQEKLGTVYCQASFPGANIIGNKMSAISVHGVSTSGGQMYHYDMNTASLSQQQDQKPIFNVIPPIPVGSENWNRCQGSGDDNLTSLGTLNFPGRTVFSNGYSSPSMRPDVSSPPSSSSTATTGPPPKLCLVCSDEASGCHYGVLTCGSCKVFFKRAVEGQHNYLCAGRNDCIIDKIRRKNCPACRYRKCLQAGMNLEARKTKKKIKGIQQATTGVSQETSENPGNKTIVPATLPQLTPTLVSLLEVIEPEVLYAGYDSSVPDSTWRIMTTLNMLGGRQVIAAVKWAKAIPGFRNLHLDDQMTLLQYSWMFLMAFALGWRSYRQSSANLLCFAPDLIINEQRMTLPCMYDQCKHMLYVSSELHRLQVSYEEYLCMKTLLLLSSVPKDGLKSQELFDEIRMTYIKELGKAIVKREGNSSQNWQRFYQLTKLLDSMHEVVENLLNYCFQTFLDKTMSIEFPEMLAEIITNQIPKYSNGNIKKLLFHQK

[5] = Cell Viability - BJ (AID 421; calls by dose curve;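 also: potency is read from the fitted curve at half-maximal effect; cells exposed to compound for 40 hours at 37 °C before readout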); conditions: BJ fibroblast viability, qHTS
Method in brief: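 Luminescent ATP signal (CellTiter-Glo, 20 min at room temperature) served as the read-out of viable BJ cells after 40 hours of compound treatment. Responses were scaled between DMSO and 100 uM tamoxifen, and AC50 values were obtained by Hill modeling.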

[6] = Cell Viability - Jurkat (AID 426;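 active = dose-dependent loss of cell ATP signal giving a full or clear fitted curve, ranked by lower potency value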;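 also: potency is read from the fitted curve at half-maximal effect; cells exposed to compound for 40 hours at 37 °C before ATP read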); conditions: qHTS
Method in brief: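 Cytotoxicity was scored as loss of cellular ATP, measured by luciferase-based luminescence, in Jurkat clone E6-1 cells after 40 h compound treatment; tamoxifen and doxorubicin served as positive controls.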

[7] = Cell Viability - Hek293 (AID 427;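 active = compounds whose dose-response curve shows a full or clear partial loss of cell viability, called from curve shape rather than a numeric limit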;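 also: potency is read from the fitted curve at half-maximal effect; cells exposed to compound for 40 hours at 37 °C before reading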); conditions: qHTS
Method in brief: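 Luminescent ATP read-out (CellTiter-Glo, 20 min RT) after 40 hr compound exposure at 37 °C in complete medium. Signal normalized to DMSO (basal) and 100 uM tamoxifen (100% inhibition); concentration-response fitted with the standard Hill equation to give AC50.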

[8] = Cell Viability - HepG2 (AID 433; calls by dose curve;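 also: potency is read from the fitted curve at half-maximal effect; potency for ATP loss meaning cytotoxicity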); conditions: qHTS
Method in brief: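 Cytotoxicity read as ATP loss (CellTiter-Glo luminescence) after 40 hr compound exposure of HepG2, 1500 cells/well, 37 °C. AC50 by Hill equation; 0% set by DMSO, 100% inhibition by 100 uM tamoxifen.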

[9] = Cell Viability - MRC5 (AID 434; calls by dose curve;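 also: potency is read from the fitted curve at half-maximal effect; cells exposed to compound for 40 hours at 37 °C; potency reflects cytotoxicity seen as loss of intracellular ATP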); conditions: MRC5 lung fibroblast viability, qHTS
Method in brief: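 ATP luminescence read-out (CellTiter-Glo, 20 min RT) after 40 hr, 37 °C compound exposure of 1500 MRC5 cells/well. Data normalized to DMSO (basal) and 100 uM tamoxifen (100% inhibition); AC50 from standard Hill equation.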

[10] = Cell Viability - SK-N-SH (AID 435; calls by dose curve; also: potency is read from the fitted curve at half-maximal effect); conditions: SK-N-SH neuroblastoma cell viability qHTS
Method in brief: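 qHTS cytotoxicity: CellTiter-Glo ATP luminescence after 40 h compound exposure of human neuroblastoma SK-N-SH cells at 37 °C. AC50 derived by Hill-equation fitting, with DMSO as basal and 100 uM tamoxifen as full inhibition.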

CCN1CCN(C(=O)N[C@H](C(=O)N[C@@H]2C(=O)N3C(C(=O)O)=C(CSc4nnnn4C)CS[C@@H]23)c2ccc(O)cc2)C(=O)C1=O
inactive: Potency [1] | activity change, negative = inhibition ([2]; at 17.2 µM (top of the series)) 3.22% | activity, negative = inhibition ([3]; at 17.2 µM (top of the series)) 8%

c1coc(CNc2ncnc3nc[nH]c23)c1
inactive: activity change, negative = inhibition ([2]; at 17.2 µM (top of the series)) 1.53% | activity, negative = inhibition ([3]; at 17.2 µM (top of the series)) -16.6% | Potency [4] > 20.6 µM and > 46 µM

Cc1cc(O)c2c(c1)C(=O)c1cccc(O)c1C2=O
inactive: Potency [5] > 92 µM | Potency [6] > 92 µM | Potency [7] > 92 µM | Potency [8] > 92 µM | Potency [9] > 92 µM | Potency [10] > 92 µM

O=c1c(O)c(-c2ccc(O)c(O)c2)oc2cc(O)ccc12
active: Potency [1] 1.58 µM and 2.51 µM
inactive: Potency [4] > 46 µM

COc1ccc2c(c1OC)C(=O)OC2[C@H]1c2c(cc3c(c2OC)OCO3)CCN1C (some centres undefined)
inactive: Potency [1] | activity change, negative = inhibition ([2]; at 17.2 µM (top of the series)) -11.3% | activity change, negative = inhibition ([2]; at 38 µM (top of the series)) -9.62% | activity, negative = inhibition ([3]; at 17.2 µM (top of the series)) 4.57% | activity, negative = inhibition ([3]; at 38 µM (top of the series)) 2.78% | Potency [4] > 46 µM and > 20.6 µM

Nc1nc2c(c(=O)[nH]1)N(C=O)[C@H](CNc1ccc(C(=O)N[C@@H](CCC(=O)O)C(=O)O)cc1)CN2
inactive: Potency [1] | activity change, negative = inhibition ([2]; at 17.2 µM (top of the series)) 4.7% | activity, negative = inhibition ([3]; at 17.2 µM (top of the series)) 7.59% | Potency [4] > 20.6 µM

COc1ccc([C@@H]2CNC(=O)C2)cc1OC1CCCC1
inactive: activity change, negative = inhibition ([2]; at 17.2 µM (top of the series)) 2.36% | activity change, negative = inhibition ([2]; at 38 µM (top of the series)) 11.5% | activity, negative = inhibition ([3]; at 17.2 µM (top of the series)) -9.88% | activity, negative = inhibition ([3]; at 38 µM (top of the series)) -0.129% | Potency [4] > 46 µM and > 20.6 µM
